This is a sample that favours compounds with a hit; in the whole collection about 3.5% have one here.
TEAD-YAP inh – TEAD-YAP interaction inhibition | inhibition, % at 9.12 µM | actives 1.4% (n = 640,000) | AID 1259422 | HEK-TIYL cells, TEAD-Gal4/YAP UAS-luciferase luminescence; in the data active = inhibition above about 32%
MITF primary – human MITF inhibition, primary screen; O75030; inhibition, % at 2.6 µM; AID 1259374; actives 0.91% (n = 650,000); AlphaScreen MITF homodimerization, bead proximity signal; in the data active = inhibition above about 50%
Target sequence (O75030 whole entry, looked up): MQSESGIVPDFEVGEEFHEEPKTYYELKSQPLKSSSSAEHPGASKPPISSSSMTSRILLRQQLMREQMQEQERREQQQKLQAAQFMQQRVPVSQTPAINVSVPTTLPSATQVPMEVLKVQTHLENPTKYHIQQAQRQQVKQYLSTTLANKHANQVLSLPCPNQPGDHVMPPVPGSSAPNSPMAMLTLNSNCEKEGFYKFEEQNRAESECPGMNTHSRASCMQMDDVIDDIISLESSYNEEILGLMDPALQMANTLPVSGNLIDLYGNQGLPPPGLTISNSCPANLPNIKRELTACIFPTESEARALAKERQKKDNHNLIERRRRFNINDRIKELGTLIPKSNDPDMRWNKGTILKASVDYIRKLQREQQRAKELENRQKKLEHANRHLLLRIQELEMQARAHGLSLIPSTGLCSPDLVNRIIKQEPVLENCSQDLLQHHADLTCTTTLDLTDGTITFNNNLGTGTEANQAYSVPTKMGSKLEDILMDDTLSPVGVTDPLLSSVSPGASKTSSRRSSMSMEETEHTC
FBW7 act – human FBW7 E3 ligase activation, primary screen | Q969H0 | AlphaScreen FBW7–phospho-cyclin E peptide binding, activator screen | normalized activity (activation), % at 26.1 µM | actives 0.13% (n = 650,000) | AID 1259310; in the data active = normalized activity above about 1.9%;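 also: purified mutant Fbw7 with reduced substrate affinity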
GPR151 ag – human GPR151 activation. PathHunter beta-arrestin GPR151 cells, luminescence. actives 1% (n = 650,000). activation, % at 11.2 µM. Q8TDV0; in the data active = activation above about 4.9%
Hits are given with their value; n = inactive.

SMILES	TEAD-YAP inh	MITF primary	FBW7 act	GPR151 ag
CCN(CC)c1ccc2cc(-c3nc(C)cs3)c(=O)oc2c1	94	n	3.4	n
COc1ccccc1N1CCN(C2CCCN(C3CCC3)C2)CC1 (stereo not drawn)	n	n	n	n
COCCOC(=O)c1c(C)oc2ccc(OC(=O)c3ccccc3C)cc12	n	n	n	n
O=C(O)C1C2C=CC3(CN(C(c4ccccc4)c4ccccc4)C(=O)C13)O2 (stereo not drawn)	n	n	n	n
O=C(Oc1ccccc1NC1=NS(=O)(=O)c2ccccc21)c1ccccc1Cl	60	n	n	n
CN1CCN(c2cc(-c3ccccn3)nc(-c3ccccn3)n2)CC1	n	112	n	n
CCN(CC)c1ccc2c(c1)OC(N)=C(C#N)C2c1cccc(F)c1 (stereo not drawn)	68.3	n	n	n
O=[N+]([O-])c1ccc(CN2CCSCC2)cc1	n	n	n	n
Cc1nc2c(ccc3nc(C)sc32)s1	n	n	n	n
CC1=C(C(=O)OCc2ccccc2)C(c2cccc([N+](=O)[O-])c2)C2=C(CC(c3ccccc3)CC2=O)N1 (stereo not drawn)	56.0	n	n	n
CCOC(=O)N1CCN(C(=S)Nc2ccc3nc[nH]c(=O)c3c2)CC1	n	n	n	n
COc1ccc(/C=C/C(=O)Nc2ncc(Cc3ccccc3)s2)cc1	n	n	n	n
Oc1ccc(CN2CCN(c3ccccc3F)CC2)c2cccnc12	n	n	n	n
CCc1ccc(NC(=O)c2cn(-c3ccc(OC)cc3)c(=O)c3ccccc23)cc1	n	n	n	n
CC[n+]1c(/C=C/c2ccc(N(C)C)cc2)sc2ccccc21	54	n	n	n
C=CCn1c(C)cc(C(=O)CSc2nc3ccccc3[nH]2)c1C	53	n	n	n
O=C1CCCN1CCn1cnc2c(NCc3nc4ccccc4[nH]3)nc(-c3ccccc3)nc21	n	n	n	n
CC(=O)[C@]1(O)Cc2c(O)c3c(c(O)c2[C@@H](O[C@H]2C[C@H](N)[C@H](O)[C@H](C)O2)C1)C(=O)c1ccccc1C3=O	n	n	n	n
CSc1ccc(C2N=C(c3ccccc3)NO2)cc1 (stereo not drawn)	n	n	n	n
N#C/C(=C\c1cc([N+](=O)[O-])ccc1Cl)c1nn(CCO)c(N)c1C#N	67.5	n	n	n
O=C(NCCC1=CCCCC1)c1cc([N+](=O)[O-])ccc1Cl	n	n	n	n
c1ccc2cc(-c3cnn4c(NC5CCCNC5)ccnc34)ccc2c1 (stereo not drawn)	65	n	n	n
COc1ccc(C(=O)Nc2nc3c(s2)CCCC3)c(OC)c1	94.8	n	n	n
CC(C)N(CCNc1nc(-c2ccc(C(N)=O)cc2)nc2c1ncn2-c1ccccc1)C(C)C	n	n	n	n
CCCNC(=O)c1cc(Nc2cccc(N(C)C)c2)nc2ccccc12	n	n	n	n
SMILES	TEAD-YAP inh	MITF primary	FBW7 act	GPR151 ag
COCCCN1C(=O)/C(=C/c2ccc(C)cc2)SC1=S	n	n	n	n
COc1ccc(O)c(C(=O)CC(=O)c2ccc(F)cc2)c1	51	n	n	n
O=C(c1cccc(Cl)c1)N1CCN(Cc2c[nH]c3ccccc23)CC1	n	n	n	n
COC(=O)c1ccc(C)c(NS(=O)(=O)c2ccc(C)cc2)c1	56	n	n	n
OCCC1CCCCN1c1ccnc2c(-c3ccccc3F)cnn12 (stereo not drawn)	63	n	n	n
C#CC(O)(c1ccc(OC)cc1)c1ccc(OC)c2ccccc12 (stereo not drawn)	55.8	n	n	n
Nc1ccc2nc(-c3ccccc3O)[nH]c2c1	n	n	n	n
COC(=O)C1=C(C)NC(C)=C(C(=O)OC)C1c1ccccc1F	n	n	n	n
CCN(c1ccccc1)S(=O)(=O)c1cc(C(=O)Nc2ccc(Oc3ccccc3)cc2)ccc1F	49	n	n	n
c1ccc(-c2ncn(-c3ccc(Nc4nccc(-c5cccc(N6CCOCC6)c5)n4)cc3)n2)nc1	80	n	n	n
Cc1cc(C)n2nc(SCC(=O)NC(=O)NC34CC5CC(CC(C5)C3)C4)nc2n1	n	n	n	n
Cc1ccc(NC(=O)CC2c3ccccc3Oc3ccccc32)nc1	52	n	n	n
C1=NC2(CCCC2)Cc2c1ccc1ccccc21	32	n	n	n
CC(=O)NC1=NC(=O)/C(=C/c2cc(C)n(-c3cccc(C(=O)O)c3)c2C)S1	n	75	n	n
O=C(O)CNc1nc2ccccc2s1	n	n	n	n
COc1ccc(-c2nc3ccccc3c(=O)o2)cc1[N+](=O)[O-]	n	n	n	n
Cc1ccc(NC(=O)Nc2nnc(COc3ccc(Br)cc3)s2)cc1	n	n	n	n
COc1ccc(S(=O)(=O)OCC(F)(F)[N+](=O)[O-])cc1Br	44.1	n	n	n
CC(=O)C/C(C)=N/NC(=O)C(C)Oc1ccc(Cl)cc1C (stereo not drawn)	n	n	n	n
CC(=O)c1ccc(-c2ccc(/C=C3/SC(=S)NC3=O)o2)cc1	n	74	n	n
O=C(NCc1cccnc1)c1ccc(C#Cc2ccccc2)o1	99	n	n	n
COc1cc(C(=O)OCc2ccc(Cl)cc2)cc(OC)c1OC	n	n	n	n
COc1ccc(COCC(O)CN2CCN(C(C)=O)CC2)cc1 (stereo not drawn)	n	n	n	n
COc1ccc2c(c1)OCC(Cc1ccc(OC)c(O)c1)C2=O (stereo not drawn)	50	n	n	n
O=c1oc2ccccc2cc1-c1cn2c(n1)sc1ccccc12	80	n	n	n
SMILES	TEAD-YAP inh	MITF primary	FBW7 act	GPR151 ag
c1ccc(CNc2ccnc3c(-c4cc5ccccc5o4)cnn23)nc1	n	n	n	n
COc1cc(Nc2nc(Nc3ccccc3)nc3nc[nH]c23)cc(OC)c1OC	n	n	n	n
CCOc1ccc(/C=C2/SC(N3CCOCC3)=NC2=O)cc1OCC	n	n	n	n
O=C(Nc1nnc(COc2ccc(C3CCCCC3)cc2)s1)C12CC3CC(CC(C3)C1)C2	n	n	1.9	n
CN(C)CCOc1ccc(CN[C@H]2C[C@H]3C(=O)N[C@@H](Cc4c[nH]c5ccccc45)C(=O)N3C2)cc1	n	n	n	n
CCOc1cc(C(=O)Nc2ccccc2C(N)=O)cc(OCC)c1OCC	36.9	n	n	n
CCc1ccccc1Nc1nc2ccccc2n2nnnc12	n	n	n	n
Nc1ncc(Br)cc1S(=O)(=O)NCCC(=O)NCc1cccs1	n	n	n	n
CC1=NN(c2cccc(C(=O)O)c2)C(=O)/C1=C\c1cc2c(cc1Cl)OCO2	n	61	n	n
Cc1cc2nc(N3CCCN(Cc4ccc(CO)o4)CC3)nc(C)c2cc1C	n	n	n	n
CCOC(=O)c1cc2cccc(NS(=O)(=O)c3ccc(C)cc3)c2[nH]1	39	n	n	n
Clc1ccc(N2CCN(c3ncnc4sc(-c5ccccc5)cc34)CC2)cc1Cl	n	n	n	n
Cc1ccc2c(c1C)N[C@@H](c1ccc(C(=O)O)cc1)[C@H]1CC=C[C@@H]21	n	71	n	n
COC(=O)c1c(NC(=O)C(Cl)Cl)sc(C)c1C	n	n	n	n
CC(=O)c1ccc(N(CN2C(=O)c3ccc(Br)cc3C2=O)C(C)=O)cc1	n	n	n	n
COc1ccc(CCNc2nc(Nc3ccc(N4CCOCC4)cc3)nc3c2ncn3-c2ccsc2)cc1	62	n	n	n

Screening data deposited in PubChem BioAssay by The Scripps Research Institute Molecular Screening Center.
